Bioassay records as filed in PubChem BioAssay.
Most compounds without a hit are left out; they make up all but 11% or so of the library.
Luciferase inh: blocks purified firefly luciferase enzyme activity. P08659. purified P. pyralis luciferase, luminescence, biochemical. Potency, µM (series often up to 115 µM), usual class: inhibitors. 2.5% of 76,000 active. AID 1347043; further: on the % scale 0 is the no-effect control and ±100 the full control effect; nearly all actives have a fitted effect of over 65% in size
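Luminescence read by CCD imager after adding enzyme (10nM final) to wells holding compound, titrated in qHTS. Substrates 10uM each D-luciferin and ATP; buffer 50mM Tris acetate pH 7.5, 10mM Mg acetate, Tween-20, BSA.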
NPR1 antag: human Npr1 receptor antagonism; 1.6% of 76,000 active; HEK293 hNpr1 GloSensor cGMP, ANP-stimulated luminescence; Potency, µM (titrated, usually from 46.3 µM), inactives show at the highest dose activity change, negative = inhibition, hits mostly inhibitors; AID 1347048; P16066; calls by dose curve; further: on the % scale 0 is the no-effect control and ±100 the full control effect; nearly all actives have a fitted effect of over 60% in size
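HEK293 cells stably expressing human Npr1 and cGMP GloSensor pGS-40F, loaded 2 h with 2% GloSensor reagent, given compound 30 min at room temperature. Luminescence read before and 20 min after 0.1 nM hNppA.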
HEK293 tox: cytotoxic compounds in HEK 293 cells; AID 1345083; 6.6% of 94,000 active; Potency, µM (top dose mostly 115 µM), for inactives: top-dose activity change, negative = cytotoxicity, usual class: inhibitors; HEK 293 viability, ATP luminescence (CellTiter-Glo), 48-72 h; further: on the % scale 0 is the no-effect control and ±100 the full control effect; nearly all actives have a fitted effect of over 60% in size
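250 HEK 293 cells/well; compound by pintool; incubated 48 or 72 hr at 37 degree Celsius; CellTiter-Glo added, 10 min RT, luminescence imaged.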
3T3 cytotox: cytotoxic compounds in NIH 3T3 cells. Potency, µM (doses to about 96.7 µM), for the others: at the highest dose activity change, negative = cytotoxicity, hits mostly inhibitors. NIH 3T3 viability, CellTiter-Glo ATP luminescence, 48-72 h. 4.3% of 94,000 active; further: on the % scale 0 is the no-effect control and ±100 the full control effect; nearly all actives have a fitted effect of over 55% in size
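First NIH 3T3 cells are plated at 400 cells/well; next compound is pinned in; then plates incubate 48 or 72 hr at 37 °C; finally CellTiter-Glo is added and luminescence read after 10 min.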
NPR1 antag cnf: confirmation of human Npr1 natriuretic peptide receptor antagonists; Potency, µM (doses to about 57.6 µM), for inactives: at the highest dose activity change, negative = inhibition, most hits filed as inhibitors; HEK293 hNpr1 cGMP GloSensor luminescence, ANP-stimulated; shares compounds with NPR1 antag; 76% of 1,400 active; calls by dose curve; further: nearly all actives have a fitted effect of over 70% in size
Npr2 selectivity: selectivity test of Npr1 antagonists against human Npr2; shares compounds with NPR1 antag; HEK293 hNpr2 GloSensor cGMP luminescence, CNP-stimulated; Potency, µM (titrated, usually from 57.6 µM), without a hit: at the top dose activity change, negative = inhibition, hits mostly inhibitors; 67% of 1,400 active; AID 1347046; calls by dose curve; further: nearly all actives have a fitted effect of over 70% in size
FLuc inh counter: inhibits firefly luciferase, false Npr1 antagonist flag; shares compounds with NPR1 antag; purified FLuc enzyme, luminescence, Km substrate; Potency, µM (titrated, usually from 57.6 µM), for inactives: top-dose activity change, negative = inhibition, most hits filed as inhibitors; 0.7% of 1,400 active; AID 1347047; further: series mostly up to about 58 µM; 0% is about no effect
GloSensor cGMP: counter-screen for Npr1 antagonists: GloSensor control cell line. shares compounds with NPR1 antag. HEK293 GloSensor cGMP, SNP-stimulated, luminescence. Potency, µM (top dose mostly 57.6 µM), for inactives: at the highest dose activity change, negative = inhibition, actives largely listed as inhibitors. 69% of 1,400 active. AID 1347051; calls by dose curve; further: on the % scale 0 is the no-effect control and ±100 the full control effect; nearly all actives have a fitted effect of over 70% in size
Numbers without * were called inactive; i = inactive; ? = inconclusive; · = not tested or not shown; ! = not active in a repeat; [ ] = dose if it differs, or a comment. Unless noted, the call rests on the fitted dose curve; in most records, active means well fitted curve in the direction sought with a large enough effect; inconclusive means small, poorly fitted or top-dose-only effect, or another doubt; inactive means no such curve, though single readings can be large; an effect the other way counts as inactive or inconclusive. Potency means the concentration at half of the fitted maximal effect.

SMILES	Luciferase inh	NPR1 antag	HEK293 tox	3T3 cytotox	NPR1 antag cnf	Npr2 selectivity	FLuc inh counter	GloSensor cGMP
C=CCN1C[C@H]2COc3cc(OC)ccc3[C@H]2N(C(=O)c2ccc(F)cc2)CCC1=O	·	·	-3.8%	?	·	·	·	·
O=c1cc(-c2ccccn2)oc2c(Nc3ccccc3)nccc12	i	-17.2%[70.6 µM]	?	?	·	·	·	·
O=C(Nc1ccc(-c2cccc(F)c2)cc1)C1CCCN(C(=O)c2ccncc2)C1 (stereo not given)	i	7.08µM*	14.1µM*	?	13.7µM*	15.3µM*	-15.3%	10.9µM*
N#Cc1cccc(CN2CCc3nc(C(=O)NCC4CC4)oc3CC2)c1	i	-24.4%[70.6 µM]	?	?	·	·	·	·
O=c1[nH]c(C2CCN(Cc3cccc(-c4cccs4)c3)CC2)nc2ccc(F)cc12	i	?	22.4µM*!	28.2µM*	-27.0%	?	1.2%	?
COc1cccc(-c2ccccc2NC(=O)C2CCN(Cc3cc(OC)ccc3O)CC2)c1	i	?	17.8µM*	?	24.3µM*	?	-17.2%	27.3µM*
Cc1ccc(CN2C[C@@H](CO)[C@H](c3nc(-c4ccncc4)no3)C2)cc1	i	11.2µM*	?	?	24.3µM*	24.3µM*	-7.2%	24.3µM*
CC(CCc1ccco1)NC(=O)CN1CCCc2nc(-c3ccccc3)ncc2C1=O (stereo not given)	i	?	?	?	?	?	1.8%	?
C[S+](=O)([O-])c1ccc(-c2cc(C(=O)NCCc3ccc(Cl)cc3)nn3cccc23)cc1	·	·	?	22.4µM*	?	?	15.3µM*	?
CCCC(=O)N1CCC2(CC1)CC(N(Cc1ccc(F)cc1)C1CC1)CCO2 (stereo not given)	i	-24.5%	?	-18.1%	-24.9%	-4.8%	1.6%	-26.3%
CC(C)c1ccc(N2C(=O)[C@@H]3C[C@@H](NC(=O)C4CCN(c5nccc(C(F)(F)F)n5)CC4)CCN3C2=O)cc1	i	?	?	?	?	?	2.2%	?
COc1ccc(CN2CC[C@H](c3nnc(-c4ccccc4F)o3)C2)cc1	i	-12.8%[70.6 µM]	-19.4%[172 µM]	-5.1%[138 µM]	·	·	·	·
O=C(c1ccc(Cl)cc1)N1CCN(c2cc(-c3ccc(Cl)cc3)[nH]n2)CC1	i	11.2µM*	39.8µM*	31.6µM*	21.7µM*	21.7µM*	3.7%	21.7µM*
COc1ccc(CN2CCOC[C@H]2c2ncc(C(C)(C)C)[nH]2)cc1	i	2.6%[70.6 µM]	-29.7%[172 µM]	-15.5%[138 µM]	·	·	·	·
O=C(NCCn1ccn2nc(-c3ccc(F)cc3)cc2c1=O)c1cccs1	?	-18.7%	-6.8%	-6.3%	·	·	·	·
Cc1nnc2ccc(N3CCC(NC(=O)C4CCCC4)C3)nn12 (stereo not given)	·	·	-11.5%[172 µM]	-31.3%[138 µM]	·	·	·	·
CNC(=O)c1cc(C2CC2)nc2c1c(C1CCCN1C(=O)c1ccc(OC)cc1)nn2C (stereo not given)	·	·	-3.5%	-16.0%	·	·	·	·
O=C(c1nnn2c1COC(c1ccc(Cl)cc1)C2)N1CCN(C(=O)c2c(F)cccc2F)CC1 (stereo not given)	i	?	?	?	?	?	-0.1%	?
O=C(c1cccc(Cl)c1)N1CCCC(n2cc(-c3nc(-c4ccccc4)no3)nn2)C1 (stereo not given)	?	15.8µM*	?	?	27.3µM*	27.3µM*	-29.4%	27.3µM*
Cc1noc(C)c1C(=O)N1CCC2(CC1)CC(c1cccc(C(F)(F)F)c1)=NO2	·	·	-14.1%	-27.2%	·	·	·	·
Cc1ccc(S(=O)(=O)NC[C@H]2O[C@H](Cc3cc(-c4cccc(O)c4)on3)CC[C@@H]2O)cc1	i	?	?	?	?	?	?	?
COCc1ncc(C)n1C1CCN(C(=O)CCc2c[nH]c3ccccc23)C1 (stereo not given)	·	·	-8.9%	-24.6%	·	·	·	·
CNC(=O)c1cc2cc(-c3c(C)noc3C)nc(-c3cccc(OC)c3OC)c2o1	i	4.7%[70.6 µM]	?	?	·	·	·	·
N#Cc1ccc(CN2CCC3(CC2)CC(c2cccc(C(F)(F)F)c2)=NO3)cc1	i	8.91µM*	31.6µM*	28.2µM*	?	?	2.0%[86.2 µM]	?
COc1ccc(-c2noc(CC3CCN(C(=O)c4ccccc4OC)CC3)n2)cc1	i	10µM*	?	?	13.7µM*	13.7µM*	0.4%	12.2µM*
SMILES	Luciferase inh	NPR1 antag	HEK293 tox	3T3 cytotox	NPR1 antag cnf	Npr2 selectivity	FLuc inh counter	GloSensor cGMP
COc1ccccc1NC(=O)O[C@H]1COCCN(c2nc3ccccc3s2)C1	i	-7.8%[70.6 µM]	?	?	·	·	·	·
O=C(c1cccc(F)c1)N1CCC(Cc2nc(-c3ccccc3)no2)CC1	i	6.31µM*	?	?	6.85µM*	9.68µM*	-13.4%	6.85µM*
OCC1CN(c2ccncn2)CC12CCN(Cc1cc(F)c(F)c(F)c1)CC2 (stereo not given)	i	?	?	-37.9%	?	-27.8%	-1.0%	-27.5%
O=C(NCc1ccccc1Cl)C1CCc2nnc(CN[S+](=O)([O-])c3ccccc3Cl)n21 (stereo not given)	·	·	i	-14.4%	·	·	·	·
O=S(=O)(c1ccc2c(c1)CCCC2)N1CCCC(Cn2cnc3cccnc32)C1 (stereo not given)	i	?	?	?	24.3µM*	19.3µM*	-1.6%	24.3µM*
O=C(Cc1c[nH]c2ccccc12)N1CCCN(c2cc(-c3ccc(Br)cc3)[nH]n2)CC1	i	15.8µM*	?	35.5µM*	24.3µM*	27.3µM*	-7.0%	27.3µM*
CN(C)c1cccc(C(=O)N2CCN(C(=O)c3nnn4c3COC(c3ccc(Cl)cc3)C4)CC2)c1 (stereo not given)	i	12.6µM*	?	?	24.3µM*	24.3µM*	-29.4%	24.3µM*
O=C(Cc1c[nH]c2ncc(-c3ccccc3)cc12)NCCCn1ccnc1	i	-4.4%[70.6 µM]	-7.0%[172 µM]	?	·	·	·	·
COc1ccc(-c2ccc(C(=O)NC(C)C)c(Cl)c2)nn1	·	·	-27.8%[172 µM]	?	·	·	·	·
C=CCN1CCc2ccccc2N(CC(O)COc2ccc(OC)cc2)CCC1=O (stereo not given)	·	·	-21.2%[57.5 µM]	?	·	·	·	·
